# ELG1 DNA repair = qHTS screen for small molecules that inhibit ELG1-dependent DNA repair in human embryonic kidney (HEK293T) cells expressing luciferase-tagged ELG1; HEK293T ELG1-luciferase reporter, luminescence, 16 h; DNA damage induced by 5-fluorouridine; Potency, µM (top dose mostly 46.1 µM), for inactives: top-dose activity change, negative = inhibition, usual class: inhibitors; hit rate 2.3% among 330,000; AID 504467, 2011; also: % is scaled to controls: 0 for no effect and ±100 for the full control effect; nearly all actives have a fitted effect of over 55% in size
#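 Luminescence from the luciferase reporter, measured 30 min after ONE-Glo reagent at room temperature, was the read-out. Beforehand, 2,000 cells per well were exposed for 16 hr at 37 °C to 5-fluorouridine together with compound or vehicle.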
# Nrf2 ARE act = qHTS of Nrf2 Activators. AID 624171, 2012. AREc32 ARE-luciferase reporter (MCF7-derived line), luminescence, 24 h. Potency, µM (highest dose often 46.1 µM), for the others: top-dose activation, most hits filed as activators. hit rate 0.31% among 410,000; also: % of control where 0% means no effect; nearly all actives have a fitted effect of over 65% in size
#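 AREc32 cells carrying an ARE-driven firefly luciferase, 1000 cells/well in OPTI-MEM with 5% FBS, dosed after overnight attachment and incubated 24 hr at 37 deg C. Steady-Glo luminescence read after 30 min at RT.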
# IDH1 R132H inh = qHTS for Inhibitors of mutant isocitrate dehydrogenase 1 (IDH1): qHTS; Isocitrate dehydrogenase [NADP] cytoplasmic (Homo sapiens), O75874; AID 602179, 2012; hit rate 0.093% among 390,000; IDH1-R132H enzyme, NADPH consumption, diaphorase/resazurin fluorescence; Potency, µM (titrated, usually from 76.6 µM), for inactives: at the top dose activity change, negative = inhibition, hits mostly inhibitors; also: % is scaled to controls: 0 for no effect and ±100 for the full control effect; nearly all actives have a fitted effect of over 65% in size
# Target sequence (O75874 whole entry R132H, stated change not applied): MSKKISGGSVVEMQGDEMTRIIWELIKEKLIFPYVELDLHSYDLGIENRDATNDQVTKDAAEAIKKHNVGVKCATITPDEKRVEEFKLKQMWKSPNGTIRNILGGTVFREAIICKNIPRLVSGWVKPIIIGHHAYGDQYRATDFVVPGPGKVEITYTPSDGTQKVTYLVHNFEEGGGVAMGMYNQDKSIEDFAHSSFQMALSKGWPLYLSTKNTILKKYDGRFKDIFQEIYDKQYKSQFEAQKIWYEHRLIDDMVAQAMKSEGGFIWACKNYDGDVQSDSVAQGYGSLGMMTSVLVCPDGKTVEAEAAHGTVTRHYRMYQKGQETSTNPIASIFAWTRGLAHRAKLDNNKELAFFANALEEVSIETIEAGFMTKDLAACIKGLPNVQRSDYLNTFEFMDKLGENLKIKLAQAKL
#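 IDH1-R132H (0.5 ug/mL) preincubated 30 min with compound, then NADPH (0.016 mM) and alpha-KG (2 mM) added; 80 min at RT, pH 7.5. Remaining NADPH coupled via diaphorase/resazurin to fluorescence (540/590 nm); concentration-response curves normalized to no-enzyme control.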
# A549 viability = Nrf2 qHTS screen for inhibitors: counterscreen for cytotoxicity. AID 504648, 2011. Potency, µM (highest dose often 46 µM), for the others: top-dose activity change, negative = cytotoxicity, actives largely listed as inhibitors. hit rate 0.16% among 390,000. A549 ARE-Fluc cells, CellTiter-Fluor viability, 18-24 h; also: % is scaled to controls: 0 for no effect and ±100 for the full control effect
#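 A549 ARE_Fluc cells in 5% FBS OPTI-MEM were exposed to compounds in concentration-response for 18-24 h at 37 deg C. Viability was read by CellTiter-Fluor fluorescence (Ex 405/Em 525) after 30 min, before the luciferase read.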
# Nrf2 block = Nrf2 qHTS screen for inhibitors. Potency, µM (titrated, usually from 46 µM), inactives show top-dose activity change, negative = inhibition, most hits filed as inhibitors. AID 504444, 2011. hit rate 2.1% among 360,000. A549 ARE-Fluc reporter, luciferase luminescence, 18-24 h; also: % is scaled to controls: 0 for no effect and ±100 for the full control effect; nearly all actives have a fitted effect of over 60% in size
#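 Reporter: ARE-Fluc in A549. Exposure: 18-24 h, 37 °C, 5% CO2, 5% FBS OPTI-MEM. Readouts: fluorescent cytotoxicity (CellTiter-Fluor), then luminescent Nrf2 signal after BugLite.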
# An asterisk follows results filed as active; ? = inconclusive; / = no result shown; [ ] = another dose, or the depositor's remark. Hits are enriched below; roughly 3.8% of the tested compounds scored in any of these assays. Calls follow the shape of the dose curve; as a rule, active = well fitted curve in the direction sought with a large enough effect; inconclusive = small, poorly fitted or top-dose-only effect, or another doubt; inactive = no such curve, though single readings can be large; an effect the other way counts as inactive or inconclusive. Potency is read from the fitted curve at half-maximal effect.
SMILES,ELG1 DNA repair,Nrf2 ARE act,IDH1 R132H inh,A549 viability,Nrf2 block
O=C1/C(=N\S(=O)(=O)c2cccs2)C([n+]2cccc(Cc3ccccc3)c2)=C([O-])c2ccccc21,2.3µM*,-1%,11%,?,?
CN1/C(=C\C(=O)CSc2nnc(NCc3ccccc3)s2)C(C)(C)c2ccccc21,18µM*,0%,2%,-29%,?
CCOC(=O)c1ccc(N2C(=O)c3n[nH]c(-c4cccs4)c3C2c2ccc(CC)cc2)cc1 (stereo not drawn),/,-4%,-16%,?,16µM*
CC(=O)Nc1ccc(S(=O)(=O)NC2=NCN(C(C)C)CN2)cc1,/,0%,9%,7%,?
CN1/C(=C\C(=O)c2cncc(Br)c2)C(C)(C)c2ccccc21,16µM*,1%,16%,-11%,23µM*
COc1ccc(CN2CC(=O)N(c3ccccc3C)C2=S)cc1OC,?,1%,-6%,-3%,?
Oc1ccc(Br)cc1C1C=C(c2ccc3c(c2)OCO3)NC(c2c(F)cccc2Cl)N1 (stereo not drawn),/,/,/,-3%,-3%
COc1ccc(CNc2ncnc3sccc23)cc1OC,?,4%,-4%,1%,10µM*
Cc1cccc2sc(N(Cc3cccnc3)C(=O)C3COc4ccccc4O3)nc12 (stereo not drawn),/,0%,-9%,9%,/
Cc1noc(C)c1-c1ccc2ncnc(NCc3cccc(F)c3)c2c1,/,/,/,5%,?
Cn1nc(CC(=O)NC2CCCCCC2)c2ccccc2c1=O,?,0%,9%,-4%,18µM*
Cc1cc(=O)c2cc(C(=O)Nc3ccccc3C)ccc2[nH]1,/,0%,-13%,7%,21µM*
CCOC(=O)c1ccc(NC(=O)c2cn(-c3ccccc3)nc2-c2ccncc2)cc1,18µM*,5%,-1%,1%,2%
O=C(Nc1ccc(Cl)c(Cl)c1)c1cc(S(=O)(=O)N2CCN(c3cccc(Cl)c3)CC2)ccc1F,/,-1%,-11%,-13%,/
Cc1sc(-n2c(C)cc(/C=N/n3cnnc3)c2C)c(C#N)c1C,?,3%,5%,-16%,15µM*
Cc1ccc(-n2nc3c([n+]2[O-])CCc2c-3no[n+]2[O-])cc1,?,2.2µM*,1%,?,-29%
CCOc1ccc(C(=O)NCCc2csc(-c3cccnc3)n2)cc1,/,0%,-18%,5%,/
Cc1ccc(O)c(NC(=O)c2noc3c2CCCC3)c1,/,7.9µM*,-3%,-3%,1%
Cc1c(-c2cccc(Cl)c2)nc2ccccc2c1C(=O)OCC(=O)Nc1ccc2c(c1)OCO2,18µM*,0%,5%,?,?
CCc1ccc(CNC(=O)C2CCCN(c3nn4cc(-c5ccc(F)cc5)nc4s3)C2)cc1 (stereo not drawn),/,0%,1%,11%,-36%
COc1ccc2c(c1)CCc1c(C(=O)Nc3c(C)nn(Cc4ccc(C)cc4)c3C)noc1-2,/,-1%,6%,-18%,15µM*
Cc1cc(NC(=O)CSc2cc(Cl)ccc2Cl)n(-c2ccccc2)n1,26µM*,-4%,11%,16%,-20%
Cc1nc(C(C)Nc2ncnc3ccc(-c4ccc5c(c4)OCO5)cc23)cs1 (stereo not drawn),/,/,/,-2%,-12%
Cc1noc(C)c1COc1ccccc1C(=O)N1CCN(S(=O)(=O)c2ccccc2Br)CC1,/,-2%,2%,-19%,11%
O=C(CN1C(=O)NC(c2ccc(F)cc2)C1=O)NC1CCCCC1 (stereo not drawn),13%,0%,8%,-7%,4%
COc1ccc2cc3c(N)nn(C(=O)c4ccc(OC)c(OC)c4)c3nc2c1,/,0%,-1%,3%,?
c1ccc(CN2CCN(c3nc(-c4ccccc4)nc(-n4ccnc4)n3)CC2)cc1,-30%,0%,0%,-30%,15µM*
O=C(Cn1cnc2ccccc21)N/N=C/C(Br)=C/c1ccccc1,16%,7.1µM*,6%,-5%,-21%

# Bioassay records deposited in PubChem by National Center for Advancing Translational Sciences (NCATS).
